The entries come from a sample that favours hits as a whole.
Pf Dd2 inh – blocks in vitro growth of P. falciparum Dd2; P. falciparum Dd2 growth, SYBR Green, 72 h; Potency, µM (doses to about 28.9 µM), hits mostly inhibitors; hit rate 4.3% among 120,000; active = well fitted inhibition curve with a large enough effect; also: nearly all actives have a fitted effect of over 65% in size
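Readout: SYBR Green fluorescence, 485 nm excitation, 535 nm emission, after ~16 h lysis at 37C. Before that, Dd2-infected red cells (2.5% hematocrit) grew 72 h with compound, 29 uM top final concentration.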
Hits are given with their value; i = inactive; [ ] = dose if it differs, or a comment.

SMILES	Pf Dd2 inh
Cc1ccc(OCc2nc(C3CCN(C(=O)c4ccncc4)CC3)no2)cc1	i
CCc1ccc(NC(=O)c2ccc(F)c(S(=O)(=O)N3CCC(C)CC3)c2)cc1	i
CCOc1ccc(CC(=O)NC2CCN(c3cc(-c4cccs4)[nH]n3)C2)cc1OCC (stereo not drawn)	i
COc1ccc(C2Cn3cnc(C(=O)N4CCC(C(=O)Nc5ccccc5OC)CC4)c3CO2)cc1 (stereo not drawn)	10µM
COc1ccc(CC(=O)NC2CCN(c3cc(-c4ccc(Cl)cc4)[nH]n3)CC2)cc1	i
O=C(c1ccc(-c2ncc3cnc(C4=CCOCC4)cn23)cc1)N1CCc2ccccc2C1	i
Cc1ccccc1Oc1ncccc1CNC(=O)C(C)(C)n1cccc1	i
CN(C)c1ccc(-c2nc3cnccn3c2Nc2cccc(C(F)(F)F)c2)cc1	8.9µM
O=C1NCCCCCCN(C(=O)c2ccco2)[C@H]2C[C@H](c3nc(Cc4ccccc4)no3)C[C@@H]12	7.94µM
Cc1cc(Cl)ccc1OCC(=O)N1CCC(c2n[nH]c(=O)n2-c2ccccc2)CC1	i
Cc1ccc(CN2CCC3(CC2)Cc2ccccc2NC3=O)cc1	4.5µM
COC(=O)c1ccc2c(c1)N(Cc1ccc(Cl)cc1)C(=O)c1ccccc1S2	i
CCOC(=O)c1oc2ccc(S(=O)(=O)N3CCC(c4noc(C5CC5)n4)C3)cc2c1C (stereo not drawn)	i[5.79 µM]
O=C(CC1N=C2c3ccccc3N=C(SCc3ccc(Cl)cc3)N2C1=O)NCc1cccs1 (stereo not drawn)	i
COc1ccc(OC)c(NC(=O)c2sc3nc4c(cc3c2N)CCCCCC4)c1	i
CC(C)CCN1CCC(N2CCN(S(=O)(=O)C(C)C)CC2)C1=O (stereo not drawn)	i
C=CCOC(=O)C1=C(C)N=C2SC=C(CC(=O)N3CCCC3)N2C1c1ccccc1Cl (stereo not drawn)	i
COc1ccc(NC(=O)Cn2nnc3sc4c(c3c2=O)CCC(C)C4)c(OC)c1 (stereo not drawn)	i
CCc1ccc(NC(=O)c2ccc3c(c2)N(Cc2ccc(C)cc2)CCS3)cc1	8.9µM
CN(C)C(=O)c1ccc(OC2CCN(C(=O)c3ccc(Br)cc3)CC2)nc1	i
CCOC(=O)c1ccc(NC(=O)c2cn(-c3ccccc3)nc2-c2ccc(Br)cc2)cc1	i
CN(C)c1cnn(CC(=O)N2CCC(C(=O)N3CCOCC3)CC2)c(=O)c1	i
CCOc1cccc(CN2C[C@@H](CO)[C@H](C3CCN(C(C)=O)CC3)C2)c1	i
COc1ccc(C2(C(=O)N3CC(CO)C4(CCNCC4)C3)CCCCC2)cc1 (stereo not drawn)	i
Cc1cc(C(=O)NCC23CCCC=C2NC(=O)CC3)n(C)n1 (stereo not drawn)	i
SMILES	Pf Dd2 inh
CCN(CC)CCCNC(=O)c1ccc2nc(N3CCCCC3)sc2c1	i
COc1ccc(NC(=O)c2ccco2)cc1NC(=O)COc1ccc(Cl)cc1C	i
Cc1ccc(-n2c(C3CCN(C(=O)Cc4ccc(Cl)cc4)CC3)n[nH]c2=O)cc1	13µM
Cc1ccc(NC(=O)N[C@@H]2C=C(C(=O)N[C@H](Cc3ccccc3)C(N)=O)C[C@@H](O)[C@@H]2O)cc1	i
O=C(NCCc1ccc(Cl)cc1)C1CCc2nnc(C3CCN(C(=O)c4cccnc4)CC3)n21 (stereo not drawn)	i
O=C(C1CC1)N1CC2(CCCN2Cc2cccnc2)Cc2ccccc21 (stereo not drawn)	10µM
CCNC(=O)c1cc(NC(=O)C(C)C)cc2nc(C)ccc12	i
CN1C(=O)C(c2ccccc2)CC12CCN(CCC(=O)O)CC2 (stereo not drawn)	10µM
COCCNC(=O)N1CCC(c2cc(-c3ccc(F)cc3)n[nH]2)CC1	i[5.79 µM]
CN1C[C@H](C(=O)Nc2ccncn2)C[C@H]1c1cccc(C(F)(F)F)c1	i
CCOC(=O)C1CCN(CCC(=O)Nc2ccc(OC)cc2)CC1	i
COC[C@@H]1CN(C(=O)CC2=CCCCC2)C[C@H]1c1nc(C2CC2)no1	i
FC(F)(F)CN1C2CCC1CN(c1nccc(Nc3ccccc3Cl)n1)C2	8.9µM
Cc1ccc(CN2CCCCCCNC(=O)CC2c2ccccc2)s1 (stereo not drawn)	8.9µM
Cc1cccc(S(=O)(=O)c2cn(C)c3cc(N4CCN(c5ccccc5)CC4)c(F)cc3c2=O)c1	i
Cc1cc(CNC(=O)[C@@H]2CCC[C@@H](NC3CCC3)CN(C)C(=O)C2)no1	i
COc1cccc(-c2nnnn2[C@H]2CO[C@H]3[C@@H]2OC[C@@H]3NS(=O)(=O)Cc2ccccc2)c1	i
Cn1cnc(S(=O)(=O)N2CCC(c3noc(C4CC4)n3)C2)c1 (stereo not drawn)	i[5.79 µM]
Cc1nn(-c2ccccc2)c(C)c1[C@@H]1C=C[C@@H](NC(=O)CCCC(=O)O)C1	i
CCOc1ccc(CCNC(=O)c2cc3c(=O)n(C)c4ccccc4c3s2)cc1OCC	i
Cc1nn(-c2ccccc2)c(C)c1[C@@H]1C=C[C@@H](NC(=O)c2ccco2)C1	10µM
Cc1ccc(NC(=O)c2sc(-n3nc(C)c(Cc4ccc5c(c4)OCO5)c3C)nc2C)cc1Cl	i
Cc1ccsc1C(=O)N1[C@@H]2CC[C@H]1CC(NC(=O)c1ccncc1)C2 (stereo partly drawn)	i
COc1ccc(-c2cc(C[C@H]3CNCC[C@H]3CC(=O)NCc3ccc(OC)c(OC)c3)no2)cc1	i
COCc1cc(CNC(=O)c2cn(C3CCC(N)CC3)nn2)[nH]n1 (stereo not drawn)	i
SMILES	Pf Dd2 inh
COc1cccc(S(=O)(=O)N2CCC(Cc3nncn3C)C2)c1 (stereo not drawn)	i
CC1CCCN(C(=O)CN2C(=O)NC3(CCCCC3)C2=O)C1 (stereo not drawn)	i
O=C(NCc1nnc2n1C(C(=O)NCc1ccc(F)cc1)CC2)c1ccc(Cl)cc1Cl (stereo not drawn)	i
Cc1ccc(C(=O)N2CCC(Cc3nc(C(C)C)no3)CC2)cc1C	i
O=C(NCCN1CCN(c2ccccc2F)CC1)C1COc2ccccc2C1 (stereo not drawn)	i
O=C(CCC1CCCC1)NCC12CCC=C1N(CC1CC1)C(=O)CC2 (stereo not drawn)	i
CCC1=C(C(=O)OC)C(c2ccccc2F)N2C(CC(=O)N3CCCC3)=CSC2=N1 (stereo not drawn)	i
CN(Cc1cccnc1)c1nc2c(c(=O)[nH]1)CCN(Cc1ccc(F)cc1)CC2	i[5.79 µM]
CCOC(=O)C1=C(C)N=C2SC=C(CC(=O)N3CCC(C)CC3)N2C1c1cccc(OC)c1 (stereo not drawn)	i
CCN(CC)C(=O)c1ccc(CN2C(=O)NC3(CCS(=O)(=O)CC3)C2=O)cc1	i
COc1ccccc1Nc1c2c(nc3ccc(NC(=O)c4ccc(N(C)C)cc4)cc13)CCCC2	5.6µM
c1ccc(-c2n[nH]c(CC3CCNC3)n2)cc1 (stereo not drawn)	i
N#Cc1cccc(CN2CCc3nc(N4CCOCC4)[nH]c(=O)c3CC2)c1	i[5.79 µM]
O=C(NC[C@H]1O[C@@H]2C[C@@H](CC(=O)N3CCC(F)(F)C3)O[C@@H]2[C@@H]1O)NC1CCCCC1	i
Cc1cccc(CN2CC[C@@H]3OCC(=O)N(Cc4ccc(O)cc4)[C@H]3CC2)c1	i
O=C1NCCCCCN(C(=O)c2ccncc2)[C@H]2CCC[C@@H]12	i
O=C(O)[C@@H]1CN(S(=O)(=O)C2CC2)C[C@H]1c1ccccn1	i
Cc1cc(CN2CCCC23CCN(c2nc4ccccc4o2)CC3)on1	i
COc1ccc(-c2cc(C(=O)NC3CCNCC3)c3c(C)nn(-c4ccccc4)c3n2)cc1	11µM
COc1ccc(-n2cc(C(=O)NCCc3ccc(C)cc3)c3ccccc3c2=O)cc1	i
